Assay outcomes deposited in PubChem by several laboratories.
In the library only some 6.2% were active in any assay of this set; here they are far more common.
NTR1 agonist: activates human neurotensin receptor 1; NTR1-U2OS beta-arrestin-GFP spot imaging, agonist mode; activation, % at 20 µM; hit rate 0.17% among 330,000;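 active = activation at or above 40% of the spot to cytoplasm intensity ratio, with at least 20 cells analyzed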;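 note: 0% = DMSO without peptide and 100% = 100 nM NTR1 peptide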
Mot1-301 SUMO: inhibitors of SUMOylation pathway: yeast Mot1-301 growth rescue. S. cerevisiae Mot1-301 growth rescue, ATP luminescence, 38.5C; percent above DMSO median, 100 means doubled. growth rescue, % at 18.8 µM. hit rate 1% among 320,000;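 active = every valid replicate shows activation above 250% relative to neutral control wells; inactive = the rest, any valid replicate at or below 250%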;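 note: OY570 slx delta 5 strain wells were the positive control but not used for scaling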
H9c2 protect: modulators protecting cardiomyocytes from myocardial damage. H9c2 cardiomyocytes, H2O2 injury protection, ATPLite, 2 h. protection from H2O2 cell death, % at 20 µM. hit rate 0.63% among 360,000. AID 588492;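 active = compounds giving at least 50% protection of heart cells from peroxide-induced death in the single-dose screen, raw or plate-pattern-corrected value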;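 note: 0% = DMSO wells with peroxide and 100% = DMSO wells without peroxide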
AHR activator: activates the human aryl hydrocarbon receptor; P35869; AHR-responsive luciferase reporter cells, luminescence; activation, % at 5 µM; hit rate 2.5% among 320,000; AID 2796; in the data active = activation above about 47%;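 note: 0% = vehicle wells and 100% = reference agonist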
Target sequence (P35869 whole entry, looked up): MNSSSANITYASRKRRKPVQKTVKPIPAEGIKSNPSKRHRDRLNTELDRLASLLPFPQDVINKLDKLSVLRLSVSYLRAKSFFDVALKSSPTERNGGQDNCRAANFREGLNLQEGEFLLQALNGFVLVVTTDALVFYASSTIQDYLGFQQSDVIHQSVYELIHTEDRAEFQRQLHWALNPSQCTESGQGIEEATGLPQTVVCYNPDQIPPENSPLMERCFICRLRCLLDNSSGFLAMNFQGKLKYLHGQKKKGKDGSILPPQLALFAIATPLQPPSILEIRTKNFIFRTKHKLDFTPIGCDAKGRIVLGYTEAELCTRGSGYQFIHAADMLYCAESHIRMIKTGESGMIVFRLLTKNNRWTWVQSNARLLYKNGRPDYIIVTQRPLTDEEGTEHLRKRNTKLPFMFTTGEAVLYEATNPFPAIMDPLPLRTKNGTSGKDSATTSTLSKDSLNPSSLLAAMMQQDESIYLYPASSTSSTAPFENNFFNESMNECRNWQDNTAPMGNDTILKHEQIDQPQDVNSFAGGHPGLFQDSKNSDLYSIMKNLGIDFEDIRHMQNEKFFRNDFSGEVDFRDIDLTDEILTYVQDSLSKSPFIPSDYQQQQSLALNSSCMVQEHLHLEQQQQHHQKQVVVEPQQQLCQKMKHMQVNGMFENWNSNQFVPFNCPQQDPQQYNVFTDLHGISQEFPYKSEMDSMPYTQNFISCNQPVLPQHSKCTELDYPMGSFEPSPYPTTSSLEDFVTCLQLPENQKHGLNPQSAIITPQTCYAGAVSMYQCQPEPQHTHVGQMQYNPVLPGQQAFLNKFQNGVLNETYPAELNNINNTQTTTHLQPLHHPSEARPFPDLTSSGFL
GRIN3A LBD mod: NR3A (human) ligand-binding domain modulation; hit rate 2.5% among 340,000; NR3A LBD differential scanning fluorimetry, Tm shift; 0% = protein alone, 100% = glycine-bound protein; Tm shift relative to glycine control, % at 25 µM;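 active = melting temperature shift of at least 10% of the positive control shift, at one fixed dose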
AI-2 QS mod: Vibrio harveyi AI-2 quorum sensing modulation; Vibrio harveyi JMH597 AI-2 luminescence/OD600 ratio, 9 h; active compounds read low; strain lacks LuxN and CqsS sensors; 0 = neutral-control median; activity change, % at 7.5 µM; hit rate 0.4% among 300,000; in the data active = activity change below about -75%, passing the limit was not always enough;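 note: luminescence divided by OD600 gain over 9 h not by final OD600 alone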
An asterisk follows results filed as active; / = no result shown.

SMILES | NTR1 agonist | Mot1-301 SUMO | H9c2 protect | AHR activator | GRIN3A LBD mod | AI-2 QS mod
O=C(Cc1n[nH]c(=O)[nH]c1=O)N/N=C/c1c(O)ccc2ccccc12 | -0.4 | -17.9 | 1.1 | -0.6 | 0.4 | 6.2
COc1ccc(N(C)S(=O)(=O)c2cccc(C(=O)OCC(=O)Nc3cc(C)ccc3OC)c2)cc1 | / | / | 3.6 | / | / | /
Cc1sc2nc(CSCC(=O)N(CCC#N)c3ccccc3F)[nH]c(=O)c2c1C | -0.1 | / | 59.0* | / | 1.3 | /
C/C(=N\NC(=O)c1nn(C)c(C)c1Br)c1ccc(NC(=O)c2ccoc2C)cc1 | 4.6 | 6.8 | 16.7 | 6.0 | 4.9 | 16.8
COc1ccc(S(=O)(=O)N2CCN(Cc3cccc(OC)c3)CC2)cc1 | -0.6 | 8.7 | -3.0 | 0.1 | -1.2 | -4.6
Cc1ccc(S(=O)(=O)N2CCCC2CNC(=O)C(=O)NC2CC2)cc1 (stereo not given) | 0.2 | -7.2 | -1.6 | 5.8 | 1.9 | -4.3
CSc1ccccc1NC(=O)CN(Cc1ccccc1)S(C)(=O)=O | -1.8 | 286.8* | 6.8 | 0.7 | 0.6 | 13.3
COc1cccc(-c2nc(-c3ccc(NC(=O)c4ccncc4)cc3)no2)c1 | 1.5 | -15.8 | -5.7 | 2.8 | 24.3* | -11.6
COC(=O)C1=C(C)N(C)C(C)=C(C(=O)OC)C1c1ccsc1 | 0.1 | 4.2 | -0.3 | 1.9 | 12.2* | 14.1
Cc1ccc(-c2nc(SC(C)C(=O)N3CCOCC3)n[nH]2)cc1 (stereo not given) | -0.6 | 9.3 | 6.7 | 19.7 | -14.4 | 6.1
COc1cc([N+](=O)[O-])cc(/C=N/NC(=O)C(C)Nc2ccccc2C)c1O (stereo not given) | -0.4 | -5.7 | 63.2* | 4.2 | -5.4 | 36.1
Cc1cc(=O)oc2c1c(C)nn2-c1ccc(Br)cc1 | 3.3 | 9.0 | -3.5 | 67.1* | -1.9 | 15.0
Cc1sc2ncnc(NCc3ccccc3)c2c1C | 2.0 | 9.1 | -22.5 | -0.6 | 0.9 | 15.9
Cc1cc(C)c(C(N)=O)c(Nc2cccc3ccccc23)n1 | -1.0 | 2.3 | -24.0 | 51.9* | -0.9 | 33.0
CN(N)c1nc(-c2ccccc2)cc(-c2ccccc2)n1 | 9.4 | -4.5 | 14.6 | 66.3* | 6.1 | 14.7
Cc1ccc(-n2c(C(C)C)nc3oc4ccccc4c(=O)c3c2=O)cc1 | 3.8 | -15.7 | -2.5 | 74.6* | -0.6 | /
CC1Cc2cc(S(=O)(=O)N3CCN(c4cccc(Cl)c4)CC3)ccc2N1C(=O)C1CC1 (stereo not given) | 2.0 | -0.3 | -5.1 | 0.0 | 10.5* | 29.8
COc1ccc(OCC2CCNCC2)cc1 | 1.3 | 362.0 | 10.5 | 1.9 | -0.6 | 3.7
CNC(=O)c1nnsc1S(=O)(=O)c1ccc(Cl)cc1 | -1.0 | / | -21.6 | / | 0.0 | -95.1*
COc1ccc(-n2nnc3c(=O)n(CC(=O)N4CCCc5ccccc54)cnc32)cc1 | 8.7 | -3.8 | 10.9 | 2.3 | 11.5* | 34.0
CCC(C)c1ccc(S(=O)(=O)N2CCN(CC(O)COCC3CCCO3)CC2)cc1 (stereo not given) | 2.2 | / | -6.2 | / | 2.1 | /
CN(CCc1ccccc1)C(=O)c1cccc(NC(=O)Cc2cccc(NC(=O)C3CCN(C(=O)c4ccccc4)CC3)c2)c1 | / | / | -17.7 | / | -0.5 | /
COc1ccc(NC(=O)N(C)C[C@H]2OCCCC[C@@H](C)Oc3ccc(NC(=O)c4ccccc4)cc3C(=O)N([C@H](C)CO)C[C@@H]2C)cc1 | / | / | 6.8 | / | / | /
CC(=O)Nc1ccc(C(=O)c2ccccc2)cc1 | -1.1 | 12.9 | 3.7 | 2.2 | 12.7* | 25.9
COc1ccc(C)cc1NC(=O)c1nn(C)c(C(=O)Nc2cc(C)ccc2OC)c1[N+](=O)[O-] | 2.5 | 10.3 | -2.4 | 2.1 | -7.6 | 2.0
SMILES | NTR1 agonist | Mot1-301 SUMO | H9c2 protect | AHR activator | GRIN3A LBD mod | AI-2 QS mod
CCOc1ccc(NC(=O)Nc2cc(-c3ccccc3)sc2C(=O)OC)cc1 | 7.9 | 0.6 | -9.0 | 47.0* | 21.4* | 22.2
COc1ccc(C)cc1NC(=O)COC(=O)Cc1c[nH]c2ccccc12 | / | / | -0.6 | / | / | /
COc1ccc(-c2cc3ccc(F)cc3cn2)cc1 | -1.9 | 61.1 | -9.8 | 47.3* | -34.0 | /
O=C(COC(=O)c1cc(Cl)ccc1[N+](=O)[O-])NC1CC1 | -1.2 | -30.5 | -2.4 | 0.4 | 1.9 | /
CCOC(=O)c1c(NC(=O)C(C)OC(=O)c2ccc(NC(=O)CC#N)cc2)sc2c1CCCC2 (stereo not given) | 9.1 | 13.8 | 6.1 | 6.3 | 12.1* | 14.7
COc1cc(-c2cc(C(=O)OCC(=O)NC3CC3)c3ccccc3n2)cc(OC)c1OC | 3.2 | 4.9 | 63.9* | 8.7 | -1.0 | /
CCNC(=S)Nc1ccc2c(c1)c(=O)n(C)n2-c1ccc(C(C)(C)C)cc1 | / | / | -11.1 | / | / | /
COc1ccccc1-c1cc(NC=O)c2ncc(-c3cccc(C(C)=O)c3)n2c1 | / | / | 60.0* | / | / | /
Cc1ccccc1NC(=O)NC1(C(=O)N2CCC(C(N)=O)CC2)CCCCC1 | -1.5 | 17.0 | -2.5 | -2.4 | 1.2 | 16.3
CNc1oc(C)nc1S(=O)(=O)c1ccccc1 | -0.1 | 596.3 | -2.7 | 2.2 | 15.0* | -4.9
COc1ccccc1-c1c(-c2ccc(OCC(=O)NN)cc2O)n[nH]c1C(F)(F)F | 7.6 | 22.2 | -3.6 | 22.4 | -2.0 | 14.8
Cc1c(Cc2ccccc2)c(=O)oc2cc(OCC(=O)N3CCC(C(N)=O)CC3)ccc12 | -0.2 | 6.8 | -1.7 | -0.4 | -3.2 | 25.2
Cc1[nH]c2ccccc2c1N=Nc1ccccc1C(=O)O | 0.4 | -0.7 | 2.0 | 74.9* | -11.1 | 9.7
Cc1cc(Br)c(NC(=O)CCNC(=O)OCc2ccccc2)cc1C | 1.4 | -9.2 | -1.3 | 0.0 | 0.2 | 0.6
COc1ccc(C(=O)N/N=C/c2cc3ccccc3[nH]c2=S)cc1 | 0.7 | 6.9 | 11.3 | 57.1* | 3.5 | 73.4
Cc1ccc(NCc2ccc(C)s2)cc1 | -0.2 | -8.0 | / | -3.7 | / | 4.5
COc1ccc(Cl)cc1N(CC(=O)Nc1ccc2c(c1)OCO2)S(C)(=O)=O | -1.4 | -24.0 | -0.5 | 75.7* | -1.3 | 22.3
COc1ccc2oc(=N)c(C(=O)Nc3ccc(C)cc3)cc2c1 | 2.4 | 0.1 | -6.5 | / | -1.3 | 9.1
O=C(Nc1ccc(Nc2ccccc2)cc1)c1ccc(F)cc1 | 5.6 | 149.6 | -4.5 | -1.5 | 14.7* | -88.0*
Cc1ccc(C(=O)C=Cc2cccc(C)c2)cc1 | / | / | -11.4 | / | 1.5 | /
